GPT2 inhibitor: Primary qHTS assay for inhibitors of Glutamate pyruvate transaminase 2 (GPT2). Alanine aminotransferase 2 (Homo sapiens), Q8TD30. Potency, µM (series often up to 57.7 µM), actives largely listed as inhibitors. AID 1671188, 2021. Recombinant GPT2, coupled pyruvate oxidase/HRP Amplex Red fluorescence. hit rate 0.25% among 100,000; active means well fitted inhibition curve with a large enough effect; inconclusive means small, poorly fitted or top-dose-only effect; further: nearly all actives have a fitted effect of over 60% in size
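Fluorescence read-out: pyruvate from GPT2 turnover coupled to pyruvate oxidase, HRP and Amplex Red (0.2mM ThPP, 0.2U/mL PO and HRP, 50uM Amplex final). Substrates 250uM a-KG, 2mM L-alanine; enzyme 10ng/uL; 30 min RT.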
hNpr1 antagonist: Natriuretic polypeptide receptor (hNpr1) antagonism - Primary qHTS | Atrial natriuretic peptide receptor 1 (Homo sapiens), P16066 | HEK293 hNpr1 GloSensor cGMP, ANP-stimulated luminescence | Potency, µM (series often up to 46.3 µM), usual class: inhibitors | hit rate 1.6% among 76,000; further: nearly all actives have a fitted effect of over 60% in size
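HEK293 cells stably expressing human Npr1 and cGMP GloSensor pGS-40F, loaded 2 h with 2% GloSensor reagent, given compound 30 min at room temperature. Luminescence read before and 20 min after 0.1 nM hNppA.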
Npr1 antag conf: Natriuretic polypeptide receptor (hNpr1) antagonism - Confirmation | HEK293 hNpr1 cGMP GloSensor luminescence, ANP-stimulated | hit rate 76% among 1,400 | Potency, µM (doses to about 57.6 µM), actives largely listed as inhibitors | shares compounds with hNpr1 antagonist; further: nearly all actives have a fitted effect of over 70% in size
NPR2 antag: Natriuretic polypeptide receptor (hNpr2) antagonism - Subtype selectivity assay; HEK293 hNpr2 GloSensor cGMP luminescence, CNP-stimulated; shares compounds with hNpr1 antagonist; hit rate 67% among 1,400; AID 1347046, 2019; Potency, µM (series often up to 57.6 µM), usual class: inhibitors; further: nearly all actives have a fitted effect of over 70% in size
FLuc counter: Natriuretic polypeptide receptor (hNpr1) antagonism - Confirmation firefly luciferase (FLuc) inhibition counterscreen; shares compounds with hNpr1 antagonist; purified FLuc enzyme, luminescence, Km substrate; Potency, µM (top dose mostly 57.6 µM), most hits filed as inhibitors; hit rate 0.7% among 1,400; AID 1347047, 2019; active means well fitted inhibition curve with a large enough effect; inconclusive means small, poorly fitted or top-dose-only effect
Target sequence (P08659 whole entry, looked up): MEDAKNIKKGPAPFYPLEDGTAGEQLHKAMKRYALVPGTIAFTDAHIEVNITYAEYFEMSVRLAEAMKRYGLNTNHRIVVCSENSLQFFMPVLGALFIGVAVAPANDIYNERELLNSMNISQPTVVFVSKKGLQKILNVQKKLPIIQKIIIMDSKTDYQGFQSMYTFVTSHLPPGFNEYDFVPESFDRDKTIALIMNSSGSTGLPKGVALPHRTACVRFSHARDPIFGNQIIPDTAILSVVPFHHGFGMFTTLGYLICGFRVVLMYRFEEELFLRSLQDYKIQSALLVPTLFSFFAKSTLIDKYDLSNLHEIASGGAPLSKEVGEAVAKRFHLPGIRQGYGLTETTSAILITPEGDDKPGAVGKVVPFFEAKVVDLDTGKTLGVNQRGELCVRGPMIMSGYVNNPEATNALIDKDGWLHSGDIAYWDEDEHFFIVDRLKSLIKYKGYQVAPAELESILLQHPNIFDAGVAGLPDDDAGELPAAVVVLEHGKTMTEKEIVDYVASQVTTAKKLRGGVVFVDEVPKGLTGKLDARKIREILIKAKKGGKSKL
GloSensor cGMP: Natriuretic polypeptide receptor (hNpr1) antagonism - Counterscreen GloSensor control cell line; Potency, µM (series often up to 57.6 µM), actives largely listed as inhibitors; HEK293 GloSensor cGMP, SNP-stimulated, luminescence; hit rate 69% among 1,400; AID 1347051, 2019; shares compounds with hNpr1 antagonist; further: nearly all actives have a fitted effect of over 70% in size
Hits are given with their value; 0 = inactive; ? = inconclusive; - = no result given. The full list was thinned out, with hits kept by preference. Unless noted, the call rests on the fitted dose curve.

SMILES	GPT2 inhibitor	hNpr1 antagonist	Npr1 antag conf	NPR2 antag	FLuc counter	GloSensor cGMP
COc1ccc(C(=O)NCCc2ncc(C)n2C2CCC2)c(OC)n1	0	0	-	-	-	-
COc1cccc(-c2cc(C3CCN(C(=O)c4ccc(Cl)cc4)CC3)[nH]n2)c1	0	?	-	-	-	-
O=C1c2c(nc(CNCc3ccc4c(c3)OCO4)n2Cc2ccccc2)NCCN1CCOc1ccccc1	0	0	-	-	-	-
O=C1CCC2(CCN(c3nc4ccccc4s3)CC2)CN1Cc1cccnc1	0	13µM	17µM	19µM	0	15µM
O=C(c1ccc2c(c1)OCO2)N1CCC(Cc2nc(-c3ccc(F)cc3)no2)CC1	0	2.5µM	2.4µM	2.2µM	0	1.7µM
Cc1ccc([S+](=O)([O-])N2CCC(n3cc[nH]c3=O)CC2)cc1	0	-	-	-	-	-
COc1ccc(C(=O)N2CCC(c3noc(COc4ccc(F)cc4)n3)CC2)cn1	0	?	-	-	-	-
Cc1ccc(C2Cn3nnc(C(=O)N4CCN(C(=O)Cc5ccc(Cl)cc5)CC4)c3CO2)cc1 (stereo not drawn)	0	0	-	-	-	-
COc1ccccc1-n1c(=O)c(C(=O)N2CCOCC2)nc2cccnc21	0	-	-	-	-	-
O=[S+]1([O-])NCC2(CCN(CC3CCCC3)CC2)Oc2ncccc21	0	-	-	-	-	-
COc1ccc(C(=O)Nc2ccc(-c3noc([C@@H]4CCCN4Cc4ccc(F)c(F)c4)n3)cn2)cc1	0	10µM	7.7µM	9.7µM	0	8.6µM
Cc1ccc2c(C(=O)NCc3ccccc3C(F)(F)F)cc(NC(=O)C(C)C)cc2n1	?	0	-	-	-	-
C[C@]1(CO)[C@H]2Cc3sc(NC(=O)c4c(F)cccc4F)nc3[C@@H](CC(=O)NC3CCCC3)[C@]2(C)CC[C@H]1O	0	0	-	-	-	-
CC1=NS(=O)(=O)N(C)C=C1C(=O)OCc1noc(-c2ccccc2C)n1	0	10µM	11µM	17µM	0	11µM
O=C(c1ccccc1F)N1CCC(Oc2cccnc2)C1 (stereo not drawn)	0	0	-	-	-	-
COc1ccc(C2=NOC3(CCN([S+](=O)([O-])c4cccc(OC)c4)C3)C2)cc1 (stereo not drawn)	0	13µM	24µM	27µM	0	24µM
COc1ccc(OC)c(NC(=O)Cn2c(N3CCC(C)CC3)nc(C)cc2=O)c1	0	13µM	22µM	22µM	0	24µM
O=C(Nc1ccccc1Cl)N1CC(c2nnc(-c3ccncc3)o2)C2(CCOCC2)C1 (stereo not drawn)	0	0	-	-	-	-
Cc1cc(=O)n(CC(=O)Nc2ccccc2C)c(N2CCC(C)CC2)n1	0	0	-	-	-	-
COc1cc(C(=O)N2CCC(C(=O)O)(n3cccn3)CC2)ccc1F	0	0	-	-	-	-
Cc1nn(-c2ccc(F)cc2)c(Oc2ccc(F)cc2F)c1CCC(=O)NCC1CC1	0	?	?	?	0	?
COc1ccc(C(=O)N2CCCN(c3cc(-c4ccccc4)[nH]n3)CC2)cc1F	?	0	-	-	-	-
COc1ncccc1-c1cnc2[nH]cc(CC(=O)Nc3cccc(Cl)c3)c2c1	0	?	40µM	?	0	44µM
NC(=O)c1cccc(CN2CCCC3(Cc4ccccc4N(C(=O)C4CCCC4)C3)C2)c1 (stereo not drawn)	0	-	-	-	-	-
COc1ccc(NC(=O)c2ccc3c(c2)NC(C)(COc2ccccc2)CO3)cn1 (stereo not drawn)	0	?	-	-	-	-
SMILES	GPT2 inhibitor	hNpr1 antagonist	Npr1 antag conf	NPR2 antag	FLuc counter	GloSensor cGMP
O=C(Nc1ccccc1)c1nc2c(o1)CCN(Cc1ccccn1)CC2	0	?	-	-	-	-
COc1ccc(CN2CCc3nc(C(=O)Nc4ccccc4)oc3CC2)cc1	0	25µM	-	-	-	-
Cc1nsc(NC(=O)N2CCCN(c3ccccc3)CC2)n1	0	0	-	-	-	-
CC1CCC2(CC1)OCC(C(=O)NC1CCCCC1)N2C(=O)c1ccc(F)cc1 (stereo not drawn)	0	0	-	-	-	-
C[S+](=O)([O-])Nc1cccc(Nc2ncc(-c3cccc(F)c3)c3c2OCC3)c1	0	0	-	-	-	-
OC1(CN2CCN(c3nccs3)CC2)CNCCOC1 (stereo not drawn)	0	0	-	-	-	-
O=C(C1CCCN(c2cnn(Cc3ccccc3)c(=O)c2)C1)N1CCCC1 (stereo not drawn)	0	0	-	-	-	-
COc1ccc(NC(=O)O[C@@H]2CO[C@H]3[C@@H]2OC[C@@H]3Nc2nccc(-c3cccc(C#N)c3)n2)cc1	0	0	-	-	-	-
C[C@@H]1O[C@@H](O[C@H]2[C@H](Oc3cc(O)c(C(=O)CCc4ccc(O)cc4)c(O)c3)O[C@H](CO)[C@@H](O)[C@@H]2O)[C@H](O)[C@H](O)[C@H]1O	7.1µM	-	-	-	-	-
CN1CCC(NC[C@H]2O[C@H](Cc3cc(-c4ccc(F)cc4)on3)CC[C@@H]2O)CC1	0	?	-	-	-	-
Cc1ncsc1CN1CCC2(CC1)CC(Cc1nc(-c3ccccc3)no1)CCO2 (stereo not drawn)	?	10µM	12µM	17µM	0	14µM
COc1cc([C@H]2Oc3cc([C@H]4Oc5cc(O)cc(O)c5C(=O)[C@H]4O)ccc3O[C@H]2CO)ccc1O	12µM	-	-	-	-	-
CCOc1ccc(C(O)Cn2ccn3nc(-c4ccccc4C)cc3c2=O)cc1 (stereo not drawn)	0	13µM	17µM	?	0	11µM
O=C(Nc1ccc(Oc2ccccc2)cc1)O[C@@H]1CO[C@H]2[C@@H]1OC[C@@H]2Nc1nccc(-c2cccs2)n1	0	0	-	-	-	-
Cc1nn(-c2ccc(F)cc2)c(Oc2cccc(F)c2)c1CCC(=O)NCC1CC1	0	?	-	-	-	-
CCc1ccc(C(=O)N2CCC(Cc3nc(-c4ccc(F)cc4)no3)CC2)cc1	0	1.3µM	1.5µM	1.7µM	0	1.5µM
Cc1ccccc1-c1cnc2[nH]cc(CC(=O)Nc3ccccc3)c2c1	0	?	-	-	-	-
COc1ccc(NC(=O)c2ccc3c(c2)NC(C)(CNc2ccccc2)CO3)cn1 (stereo not drawn)	0	35µM	40µM	?	0	?
Cc1ncsc1CN1CCC2(CC1)NCCc1c2[nH]c2ccccc12	0	0	-	-	-	-
Cc1noc(-c2ccc(OC3CN(C(=O)NCc4ccccc4)C3)cc2)n1	0	?	-	-	-	-
O=C(Cc1c[nH]c2ncc(-c3cccc(F)c3)cc12)NCc1cccnc1	0	?	-	-	-	-
COc1ccccc1-c1ncc(CNc2cc(C3CC(O)C3)ncn2)s1 (stereo not drawn)	0	7.1µM	8.6µM	12µM	0	6.9µM
CCc1ccc(C(=O)N2CCC(Cc3nc(-c4cccc(OC)c4)no3)CC2)cc1	0	3.98µM	9.68µM	13.7µM	0	12.2µM
